Experimental data published in PubChem BioAssay (EPA / NIEHS).
Calls of active or inactive are those of the source. The calls were made as follows: active = hit-call score of the fitted dose curve at least 0.9, where 1 is the maximum; inactive = score below 0.9.

test: CCTE_Padilla_ZF_Score.Position: CCTE's 144 Hour Post-fertilization zebrafish Assay Score for Position, Padilla Lab (AID 2284409)
Description: CCTE_Padilla_ZF_Phenotype_Score is a whole embryo, multiplexed assay using zebrafish ova exposed for 144 hours post fertilization on a 96-well plate.CCTE_Padilla_ZF_Score.Position is one of one assay component(s) measured or calculated from the CCTE_Padilla_ZF_Phenotype_Score assay. It is designed to make measurements of zebrafish development as detected with brightfield microscopy of developing zebrafish embryos.Data from the assay component CCTE_Padilla_ZF_Score.Position was analyzed into 1 assay endpoints. This assay endpoint, CCTE_Padilla_ZF_Score.Position, was analyzed in the positive analysis fitting direction relative to DMSO as the negative control and baseline of activity. Using a type of viability reporter, gain-of-signal activity can be used to understand changes in developmentals as they relate to the whole embryo. To generalize the intended target to other relatable targets, this assay endpoint is annotated to the zebrafish development intended target family, where the subfamily is embryonic mobility.
Zebrafish husbandry: Wild type adult zebrafish (Danio rerio; undefined outbred stock obtained from Aquatic Research Organisms, Hampton, NH, 03842) were housed in an AAALAC-approved animal facility at 28C with a 14:10 h light: dark cycle (lights on at 08:30 h). Adult fish (2-3 females per male; density = 15-20 adults per tank) were kept in one of several 9-liter (L) flow-through colony tanks (Aquaneering Inc., San Diego, CA). All adults in a colony tank were placed in a 2 L (static) breeding tank (Aquatic Habitats, Apopka, FL) one hour prior to light onset. Typically, adults from two to three colony tanks were mated on the same day. Two hours after light onset the adults were returned to the colony tank. All embryos were gathered from each breeder tank, pooled, and placed in a 28C water bath for 2 h, followed by two washes with 0.06% bleach (v/v) in 10% Hanks' Balanced Salt Solution (13.7 mM NaCl 0.54 mM KCl, 25 uM Na2HPO4, 130 uM CaCl2 100 um MgSO4 and 420 um NaHCO3,), hereafter referred to as Hanks' solution, for 5 min in order to remove any residual bacteria or fungi. Immediately following washing, the embryos were examined, and healthy embryos were separated from dead or unfertilized eggs and moved into fresh Hanks'. Chemical exposures: Zebrafish embryos were exposed in 96-well plates. Between 6- and 8-hours post fertilization (hpf), healthy embryos (with chorions) were transferred, one embryo per well, into 96 well (0.5 mL) microtiter plates (Cell Culture-Treated, Flat-Bottom Microplate 96 well [Corning Costar, Kennebunk, ME; Cat 09-761-145]) filled with 200 uL of Hanks' solution. A random number generator was used to assign the order in which the rows of embryos were plated in 96 well plates each week. After plating, the embryos were dosed with 0.8 uL of the chemical dosing solution then immediately sealed with AlumaSeal II (Excel Scientific Inc, Victorville, CA) to prevent volatilization of the chemicals, and then placed in a leakproof secondary container. These containers were placed in an incubator maintained on a 14:10 h light: dark cycle at 26C for rearing. On 5 dpf, live larvae were gently moved out of the plate with test chemicals and into a new 96 well mesh plate (Millipore Corp., Bedford, MA) with just the Hanks' solution. Once within the mesh well plate, the animals were rinsed with 400 uL of fresh Hanks' three times, and then the plates were covered with a non-adhesive material (Microseal A, BioRad, Hercules, CA), plate lid added, and then plate sides wrapped in Parafilm (PM992, Bermis Company, Neenah, WI), and returned to the incubator. […]

Structure (SMILES) | outcome | AC50
O=C(O)C(F)(F)C(F)(F)OC(F)(F)F | inactive | –
FC(F)(F)C(F)(F)C(F)(F)C(F)(F)C(F)(F)C(F)(F)CC1CO1 (stereo not given) | inactive | –
OCC(F)(F)C(F)(F)C(F)(F)C(F)(F)C(F)(F)C(F)F | inactive | –
C=CC(=O)OCC(F)(F)C(F)(F)C(F)(F)C(F)(F)COC(=O)C=C | inactive | –
FC(F)(F)C(F)(F)CNCC(F)(F)C(F)(F)F | inactive | –
C=C(C)C(=O)OCC(F)(F)C(F)(F)C(F)(F)F | inactive | –
CCO[Si](CCC(F)(F)C(F)(F)C(F)(F)C(F)(F)C(F)(F)C(F)(F)F)(OCC)OCC | inactive | –
FC(F)(Br)C(F)(F)C(F)(F)C(F)(F)C(F)(F)C(F)(F)Br | inactive | –
O=C(O)C(F)(OC(F)(F)C(F)(OC(F)(F)C(F)(F)C(F)(F)F)C(F)(F)F)C(F)(F)F (stereo not given) | inactive | –
O=C(O)C(F)(F)C(F)(F)F | inactive | –
Cc1ccc(S(=O)(=O)OCC(F)(F)C(F)(F)C(F)(F)C(F)(F)C(F)(F)C(F)F)cc1 | inactive | –
O=C(O)C=C(C(F)(F)F)C(F)(F)F | inactive | –
FC(F)(F)C(F)(F)C(F)(F)C(F)(F)C(F)(F)C(F)(F)C(F)(F)I | inactive | –
OCC(F)(F)C(F)(F)C(F)(F)C(F)(F)C(F)(F)C(F)(F)F | inactive | –
FC(F)(F)C(F)(F)C(F)(F)C(F)(F)C(F)(F)C(F)(F)C(F)(F)C(F)(F)CCS | inactive | –
N=C(N)C(F)(F)C(F)(F)C(F)(F)C(F)(F)C(F)(F)C(F)(F)C(F)(F)F | inactive | –
O=S(=O)(O)C(F)(F)C(F)(F)C(F)(F)C(F)(F)C(F)(F)C(F)(F)C(F)(F)F | – | 22 µM (active)
O=C(O)C(F)(F)C(F)(F)C(F)F | inactive | –
O=C(O)C(F)(F)C(F)(F)C(F)(F)C(F)(F)C(F)(F)C(F)(F)C(F)(F)C(F)(F)Cl | – | 70.4 µM (active)
CCCCCCCCC(F)(F)C(F)(F)C(F)(F)C(F)(F)C(F)(F)C(F)(F)F | inactive | –

Structure (SMILES) | outcome | AC50
O=C(O)C(F)(OC(F)(F)C(F)(OC(F)(F)C(F)(OC(F)(F)C(F)(F)C(F)(F)F)C(F)(F)F)C(F)(F)F)C(F)(F)F (stereo not given) | inactive | –
O=C(O)C(F)(F)C(F)(F)C(F)(F)C(F)(F)C(F)(F)C(F)(F)C(F)(F)C(F)(F)C(F)(F)C(F)(F)C(F)(F)C(F)(F)C(F)(F)F | inactive | –
O=S(=O)(OCCOC(F)(F)F)C(F)(F)F | inactive | –
O=P(O)(O)OCCC(F)(F)C(F)(F)C(F)(F)C(F)(F)C(F)(F)C(F)(F)F | inactive | –
O=C(O)C(F)(F)C(F)(F)C(F)(F)C(F)(F)C(F)(F)C(F)(F)C(F)(F)C(F)(F)C(F)(F)C(F)(F)C(F)(F)C(F)(F)F | inactive | –
O=C(O)C(F)(F)C(F)(F)C(F)(F)C(F)(F)F | inactive | –
O=S(=O)(OCC(F)F)C(F)(F)F | inactive | –
FC(F)(F)C(F)(F)C(F)(F)C(F)(F)C(F)(F)C(F)(F)C(F)(F)C(F)(F)F | inactive | –
FC(F)(F)C(F)(F)C(F)(F)C(F)(F)CCI | inactive | –
C=CC(=O)OCC(F)(F)C(F)(F)C(F)(F)C(F)(F)C(F)(F)C(F)(F)C(F)(F)F | inactive | –
O=C(CC(=O)C(F)(F)C(F)(F)F)C(F)(F)F | inactive | –
O=C(Cl)C(F)(F)C(F)(F)C(F)(F)C(F)(F)C(F)(F)C(F)(F)C(F)(F)C(F)(F)F | inactive | –
FC(F)(I)C(F)(F)C(F)(F)C(F)(F)I | inactive | –
FC(F)(F)C(F)(F)C(F)(F)CI | inactive | –
O=C(O)C(F)(F)C(F)(F)C(F)(F)F | inactive | –
OCCCC(F)(F)C(F)(F)C(F)(F)F | inactive | –
OCC(F)(F)C(F)(F)C(F)(F)F | inactive | –
CC(C)(C)C(=O)CC(=O)C(F)(F)C(F)(F)C(F)(F)F | – | 29 µM (active)
C=CC(F)(F)C(F)(F)C(F)(F)C(F)(F)C(F)(F)C(F)(F)C(F)(F)C(F)(F)F | inactive | –
OCCCC(F)(F)C(F)(F)C(F)(F)C(F)(F)C(F)(F)C(F)(F)C(F)(F)F | inactive | –
